Measured values taken from PubChem BioAssay (Tox21).
“And” between values parts separate entries of the source, which are not always exact repeats. Equal entries are not always repeated. Some compounds were tested as several samples or in several runs, with calls that do not always agree. The source made the active and inactive calls. A call without a number means that no potency is given here. Unless noted, the call rests on the fitted dose curve; in most records, active means well fitted curve in the direction sought with a large enough effect in the repeat runs; inconclusive means weak or mixed curves; inactive means no such curve, though single readings can be large; an effect the other way counts as inactive or inconclusive.

Key:
[1] = qHTS assay for identifying genotoxic compounds that show differential cytotoxicity against isogenic chicken DT40 cell lines with known DNA damage response pathways - wild type cell line (AID 743012); further: nearly all actives have a fitted effect of over 60% in size; further: potency means the concentration at half of the fitted maximal effect
In short: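 Cytotoxicity in repair-proficient parental chicken DT40 cells serves as the comparator for Rad54/Ku70- and Rev3-deficient lines. Cells were exposed to compounds for 40 h at 37 C/5% CO2, and ATP-based luminescence (CellTiter-Glo) measured viability.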

[2] = qHTS assay for identifying genotoxic compounds that show differential cytotoxicity against isogenic chicken DT40 cell lines with known DNA damage response pathways - Rev3 mutant cell line (AID 743014); further: nearly all actives have a fitted effect of over 55% in size; further: potency means the concentration at half of the fitted maximal effect
[3] = qHTS assay for identifying genotoxic compounds that show differential cytotoxicity against isogenic chicken DT40 cell lines with known DNA damage response pathways - Rad54/Ku70 mutant cell line (AID 743015); further: nearly all actives have a fitted effect of over 60% in size; further: potency means the concentration at half of the fitted maximal effect
[4] = qHTS assay to identify small molecule antagonists of the androgen receptor (AR) signaling pathway - cell viability counter screen (AID 743033; further: nearly all actives have a fitted effect of over 45% in size)
[5] = molecular target: Androgen receptor (Homo sapiens) (UniProt P10275); experiment: qHTS assay to identify small molecule antagonists of the androgen receptor (AR) signaling pathway (AID 743035; active means well fitted inhibition curve with a large enough effect in the signal ratio in the repeat runs, not every such curve was filed as active; inconclusive means weak or mixed curves, or effect the other way; inactive means no such curve, though single readings can be large or run the other way; the % refers to the signal ratio)
Sequence of Androgen receptor (Homo sapiens) (P10275 whole entry, looked up): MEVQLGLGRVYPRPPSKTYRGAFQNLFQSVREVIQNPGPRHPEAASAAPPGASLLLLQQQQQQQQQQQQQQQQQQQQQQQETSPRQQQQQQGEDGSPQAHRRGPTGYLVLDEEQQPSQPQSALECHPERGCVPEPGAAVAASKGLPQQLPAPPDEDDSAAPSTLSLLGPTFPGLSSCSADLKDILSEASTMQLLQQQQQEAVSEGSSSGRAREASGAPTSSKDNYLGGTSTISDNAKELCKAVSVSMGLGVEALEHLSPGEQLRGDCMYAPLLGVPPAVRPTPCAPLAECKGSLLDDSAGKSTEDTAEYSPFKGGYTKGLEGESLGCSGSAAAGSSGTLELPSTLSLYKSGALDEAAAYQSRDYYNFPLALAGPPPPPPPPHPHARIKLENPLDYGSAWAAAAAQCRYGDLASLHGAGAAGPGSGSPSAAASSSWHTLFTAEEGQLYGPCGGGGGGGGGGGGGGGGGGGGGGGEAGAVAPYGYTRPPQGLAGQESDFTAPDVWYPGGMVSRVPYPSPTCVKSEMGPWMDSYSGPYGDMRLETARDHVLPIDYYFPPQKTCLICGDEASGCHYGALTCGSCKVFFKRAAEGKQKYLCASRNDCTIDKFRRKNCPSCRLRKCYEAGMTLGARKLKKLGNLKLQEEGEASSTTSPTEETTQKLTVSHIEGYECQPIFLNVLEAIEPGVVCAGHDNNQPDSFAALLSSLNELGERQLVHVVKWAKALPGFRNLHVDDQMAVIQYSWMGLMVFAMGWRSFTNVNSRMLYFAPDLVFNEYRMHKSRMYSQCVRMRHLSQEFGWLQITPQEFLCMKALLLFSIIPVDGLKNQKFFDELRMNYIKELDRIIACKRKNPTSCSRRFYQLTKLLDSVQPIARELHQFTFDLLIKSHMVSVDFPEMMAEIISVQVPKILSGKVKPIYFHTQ
In short: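 Steps: seed AR-UAS-bla GripTite HEK293 cells, incubate 4 h at 37C; pin in test compound, then add agonist R1881; incubate 16 h at 37C; add LiveBLAzer B/G FRET substrate, 2 h at room temperature; read fluorescence.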

[6] = qHTS assay to identify small molecule antagonists of the androgen receptor (AR) signaling pathway using the MDA cell line - cell viability counter screen (AID 743041; further: nearly all actives have a fitted effect of over 45% in size)
In short: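 qHTS viability read-out; MDA-kb2 AR-luc; R1881-stimulated; 16 h exposure at 37C, 0% CO2; CellTiter-Fluor, 30 min; fluorescence intensity.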

[7] = qHTS assay to identify small molecule antagonists of the thyroid receptor (TR) signaling pathway - cell viability counter screen (AID 743064); further: nearly all actives have a fitted effect of over 50% in size
In short: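 Rat GH3 pituitary tumor cells stably expressing two TR response elements driving luciferase were plated, rested 4 h, then dosed with library compounds and T3 (1 nM final). After 23.5 h at 37 °C, CellTiter-Fluor was added for 30 min and fluorescence recorded.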

[8] = qHTS assay to identify small molecule antagonists of the thyroid receptor (TR) signaling pathway (AID 743065); further: nearly all actives have a fitted effect of over 55% in size; further: potency means the concentration at half of the fitted maximal effect
In short: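 GH3.TRE-Luc rat pituitary cells carrying two TR response elements driving luciferase were plated for 4 h, given compound plus 1 nM T3 (final), and incubated 23.5 h at 37 C. ONE-Glo luminescence measured reporter inhibition; CellTiter-Fluor fluorescence tracked cytotoxicity.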

[9] = system: thyroid hormone receptor (rat, GH3 cells); experiment: qHTS assay to identify small molecule agonists of the thyroid receptor (TR) signaling pathway (AID 743066; calls by dose curve)
[10] = molecular target: Estrogen receptor (Homo sapiens) (UniProt P03372); experiment: qHTS assay to identify small molecule antagonists of the estrogen receptor alpha (ER-alpha) signaling pathway (AID 743069; active means well fitted curve in the direction sought with a large enough effect in the signal ratio in the repeat runs, not every such curve was filed as active; inconclusive means weak or mixed curves, or effect the other way; inactive means no such curve, though single readings can be large or run the other way; the % refers to the signal ratio)
Sequence of Estrogen receptor (Homo sapiens) (P03372 whole entry, looked up): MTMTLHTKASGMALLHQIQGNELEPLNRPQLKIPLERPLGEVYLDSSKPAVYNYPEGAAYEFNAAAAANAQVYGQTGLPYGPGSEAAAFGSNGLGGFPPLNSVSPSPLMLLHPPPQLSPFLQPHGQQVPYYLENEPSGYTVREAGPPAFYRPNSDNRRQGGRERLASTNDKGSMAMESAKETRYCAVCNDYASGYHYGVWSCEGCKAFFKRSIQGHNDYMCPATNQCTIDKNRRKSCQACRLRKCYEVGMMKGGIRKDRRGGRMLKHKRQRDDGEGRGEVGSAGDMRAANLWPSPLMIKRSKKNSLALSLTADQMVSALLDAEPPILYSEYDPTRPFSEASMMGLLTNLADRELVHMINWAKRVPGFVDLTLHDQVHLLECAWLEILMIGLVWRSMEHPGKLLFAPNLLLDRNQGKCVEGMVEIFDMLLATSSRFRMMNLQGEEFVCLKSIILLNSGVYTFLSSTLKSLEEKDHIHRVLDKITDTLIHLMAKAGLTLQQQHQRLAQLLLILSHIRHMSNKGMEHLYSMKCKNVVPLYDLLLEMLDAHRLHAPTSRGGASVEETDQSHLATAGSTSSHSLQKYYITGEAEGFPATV
In short: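 Screening used a UAS-driven beta-lactamase reporter integrated into HEK293 cells expressing ER-alpha, stimulated with 17beta-estradiol alongside test compounds over 18 hr at 37C; signal came from LiveBLAzer B/G FRET fluorescence.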

[11] = qHTS assay to identify small molecule antagonists of the estrogen receptor alpha (ER-alpha) signaling pathway - cell viability counter screen (AID 743074; calls by dose curve; further: nearly all actives have a fitted effect of over 45% in size)
[12] = molecular target: Estrogen receptor (Homo sapiens) (UniProt P03372); experiment: qHTS assay to identify small molecule agonists of the estrogen receptor alpha (ER-alpha) signaling pathway (AID 743075; calls by dose curve; further: potency means the concentration at half of the fitted maximal effect)
[13] = molecular target: Estrogen receptor (Homo sapiens) (UniProt P03372); experiment: qHTS assay to identify small molecule agonists of the estrogen receptor alpha (ER-alpha) signaling pathway using the BG1 cell line (AID 743079); further: nearly all actives have a fitted effect of over 20% in size; further: potency means the concentration at half of the fitted maximal effect
[14] = qHTS assay to identify small molecule antagonists of the estrogen receptor alpha (ER-alpha) signaling pathway using the BG1 cell line (AID 743080; calls by dose curve; further: nearly all actives have a fitted effect of over 25% in size; further: potency means the concentration at half of the fitted maximal effect)
In short: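 Antagonist mode: compounds in DMSO were pinned onto BG1-Luc-4E2 cells alongside 17beta-estradiol agonist, incubated 21.5 h, and ERE-driven luciferase measured with ONE-Glo. Cytotoxicity was multiplexed using CellTiter-Fluor fluorescence.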

[15] = qHTS assay to identify small molecule antagonists of the estrogen receptor alpha (ER-alpha) signaling pathway using the BG1 cell line - cell viability counter screen (AID 743081);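 further: compound given together with 17beta-estradiol as the ER stimulus; nearly all actives have a fitted effect of over 45% in size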
[16] = molecular target: Aromatase (Homo sapiens) (UniProt P11511); experiment: qHTS assay to identify aromatase inhibitors (AID 743083); further: nearly all actives have a fitted effect of over 55% in size
Sequence of Aromatase (Homo sapiens) (P11511 whole entry, looked up): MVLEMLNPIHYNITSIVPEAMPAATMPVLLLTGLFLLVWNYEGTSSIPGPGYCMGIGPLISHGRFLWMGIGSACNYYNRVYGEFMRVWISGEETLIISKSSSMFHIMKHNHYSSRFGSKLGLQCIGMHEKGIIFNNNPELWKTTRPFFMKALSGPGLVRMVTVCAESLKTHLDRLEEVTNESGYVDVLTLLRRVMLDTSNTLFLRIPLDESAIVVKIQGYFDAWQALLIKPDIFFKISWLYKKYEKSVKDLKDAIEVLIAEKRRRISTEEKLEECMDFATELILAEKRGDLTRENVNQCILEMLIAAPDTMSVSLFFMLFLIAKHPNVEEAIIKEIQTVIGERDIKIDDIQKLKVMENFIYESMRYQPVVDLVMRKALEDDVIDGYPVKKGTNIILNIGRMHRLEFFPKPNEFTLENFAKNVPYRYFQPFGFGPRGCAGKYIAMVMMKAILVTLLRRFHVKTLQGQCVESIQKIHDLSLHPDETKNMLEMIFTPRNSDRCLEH

[17] = molecular target: Androgen receptor (Homo sapiens) (UniProt P10275); experiment: qHTS assay to identify small molecule agonists of the androgen receptor (AR) signaling pathway (AID 743036; active means well fitted activation curve with a large enough effect in the signal ratio in the repeat runs, with a control signal flat, not every such curve was filed as active; inconclusive means weak or mixed curves, or effect the other way; inactive means no such curve, though single readings can be large or run the other way; the % refers to the signal ratio)
In short: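 Quantitative HTS of the Tox21 10K library in HEK293 cells bearing a stably integrated UAS-controlled beta-lactamase reporter. Compound exposure lasted 16 h at 37C. Reporter activity was detected by FRET substrate fluorescence after 2 h at room temperature.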

[18] = molecular target: Androgen receptor (Homo sapiens) (UniProt P10275); experiment: qHTS assay to identify small molecule agonists of the androgen receptor (AR) signaling pathway using the MDA cell line (AID 743040; further: nearly all actives have a fitted effect of over 20% in size); conditions: MDA-kb2 AR-luc cells, MMTV luciferase, 16 h, stronger effect = higher value
In short: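 Agonist activity is measured as luciferase luminescence in human MDA-kb2 cells whose MMTV reporter responds to both AR and GR. Compounds in DMSO incubate 16 h at 37C, 0% CO2, and ONE-Glo is read after 30 min.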

[19] = molecular target: Androgen receptor (Homo sapiens) (UniProt P10275); experiment: qHTS assay to identify small molecule antagonists of the androgen receptor (AR) signaling pathway using the MDA cell line (AID 743042; further: nearly all actives have a fitted effect of over 55% in size; further: potency means the concentration at half of the fitted maximal effect)
In short: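 MDA-kb2 cells (human breast carcinoma, stably carrying an MMTV-luciferase reporter responsive to AR and GR) were plated at 3,000 cells/well and preincubated 5 hr at 37C, then given compound plus R1881 agonist for 16 h. ONE-Glo luminescence was read.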

[20] = qHTS assay to identify small molecule antagonists of the glucocorticoid receptor (GR) signaling pathway - cell viability counter screen (AID 720693); further: nearly all actives have a fitted effect of over 55% in size
[21] = activity change: at 70.3 µM (top of the series)

CC(C)c1ccc(CO)cc1
Potency [1]: inactive
Potency [2]: inactive
Potency [3]: inactive
Potency [4]: inactive
Potency [5]: inactive
Potency [6]: inactive
Potency [7]: inactive
Potency [8]: inactive
Potency [9]: inactive
Potency [10]: inactive
Potency [11]: inactive
Potency [12]: 43.7 µM [inconclusive] (active) and inactive
Potency [13]: 54.5 µM (active) and inactive
Potency [14]: inactive
Potency [15]: inactive
Potency [16]: inactive

CCCCCCCCOC(=O)c1ccccc1C(=O)OCCCCCCCC
Potency [1]: inactive
Potency [2]: inactive
Potency [3]: inactive
Potency [4]: inactive
Potency [5]: inactive
Potency [17]: inactive
Potency [18, 21]: inactive
Potency [6]: inactive
Potency [19]: inactive
Potency [7]: inactive
Potency [8]: inactive
Potency [9]: inactive
Potency [10]: inactive
Potency [11]: inactive
Potency [12]: inactive
Potency [13]: inactive
Potency [14]: inactive
Potency [15]: inactive
Potency [16]: inactive

C=CCN(CC=C)C(=O)C(Cl)Cl
Potency [20]: inactive
Potency [1]: inactive
Potency [2]: inactive
Potency [3]: inactive
Potency [4]: inactive
Potency [6]: inactive
Potency [8]: inactive
Potency [9]: inactive
Potency [11]: inactive
Potency [15]: inactive
Potency [16]: inactive

N#Cc1cc(Br)c(O)c(Br)c1
Potency [20]: inactive
activity change [18, 21]: -6.84% (active)
activity change ([18]; at 70.3 µM (top of the series)): -3.58% (inactive)
Potency [6]: inactive
Potency [19]: 61.1 µM (active)
Potency [7]: inactive
Potency [8]: 68.5 µM (active)
Potency [9]: inactive
Potency [10]: inactive
Potency [11]: inactive
Potency [12]: inactive
Potency [14]: 68.5 µM (active) and 52.5 µM (active)
Potency [15]: inactive
Potency [16]: inactive

O=C1C=CC(=O)C=C1
Potency [20]: inactive
Potency [1]: inactive and 9.69 µM (active)
Potency [2]: inactive and 9.69 µM (active)
Potency [3]: inactive and 10.9 µM (active)
Potency [4]: inactive
Potency [6]: inactive
Potency [8]: inactive
Potency [9]: inactive
Potency [11]: inactive
Potency [15]: inactive
Potency [16]: inactive

COP(=S)(OC)Oc1cc(Cl)c(Cl)cc1Cl
Potency [1]: inactive
Potency [2]: inactive
Potency [3]: inactive
Potency [4]: inactive
Potency [5]: inactive
Potency [18, 21]: inactive
Potency [6]: inactive
Potency [19]: inactive
Potency [7]: inactive
Potency [8]: inactive
Potency [9]: inactive
Potency [11]: inactive
Potency [12]: inactive
Potency [13]: inactive
Potency [14]: inactive
Potency [15]: inactive
Potency [16]: inactive

CC(C)C(=O)OCC(C)(C)C(OC(=O)C(C)C)C(C)C (centres undefined)
Potency [20]: inactive
Potency [4]: inactive
Potency [6]: inactive
Potency [9]: inactive
Potency [10]: inactive
Potency [11]: inactive
Potency [12]: 6.92 µM [inconclusive] (active)
Potency [13]: 12.2 µM (active)
Potency [14]: inactive
Potency [15]: inactive
Potency [16]: inactive
